In ChEMBL document CHEMBL3433997, “St. Jude Leishmania screening dataset” (2016):

How the values were obtained:
Format in all cases: functional
[1] = molecular target: Solute carrier family 2, facilitated glucose transporter member 1 (Homo sapiens) (UniProt P11166); assay: ST_JUDE_LEISH: Cytotoxicity at 2uM final concentration against transgenic Leishmania Mexicana promastigotes LmGLUT1 that are glucose transport deficient and complemented with the human glucose transporter GLUT1. Activity is measured by DNA content using SYBR green in vitro
[2] = molecular target: Hexose transporter 1 (Plasmodium falciparum) (UniProt O97467); assay: ST_JUDE_LEISH: Cytotoxicity at 2uM final concentration against transgenic Leishmania Mexicana promastigotes LmPfHT that are glucose transport deficient and complemented with the Plasmodium falciparum hexose transporter. Activity is measured by DNA content using SYBR green in vitro
[3] = molecular target: Glucose transporter (Leishmania mexicana) (UniProt O61059); assay: ST_JUDE_LEISH: Cytotoxicity at 2uM final concentration against transgenic Leishmania Mexicana promastigotes LmGT2 that are glucose transport deficient and complemented with the L. Mexicana glucose transporter 2. Activity is measured by DNA content using SYBR green in vitro

Sequence of Solute carrier family 2, facilitated glucose transporter member 1 (Homo sapiens) (P11166 whole entry): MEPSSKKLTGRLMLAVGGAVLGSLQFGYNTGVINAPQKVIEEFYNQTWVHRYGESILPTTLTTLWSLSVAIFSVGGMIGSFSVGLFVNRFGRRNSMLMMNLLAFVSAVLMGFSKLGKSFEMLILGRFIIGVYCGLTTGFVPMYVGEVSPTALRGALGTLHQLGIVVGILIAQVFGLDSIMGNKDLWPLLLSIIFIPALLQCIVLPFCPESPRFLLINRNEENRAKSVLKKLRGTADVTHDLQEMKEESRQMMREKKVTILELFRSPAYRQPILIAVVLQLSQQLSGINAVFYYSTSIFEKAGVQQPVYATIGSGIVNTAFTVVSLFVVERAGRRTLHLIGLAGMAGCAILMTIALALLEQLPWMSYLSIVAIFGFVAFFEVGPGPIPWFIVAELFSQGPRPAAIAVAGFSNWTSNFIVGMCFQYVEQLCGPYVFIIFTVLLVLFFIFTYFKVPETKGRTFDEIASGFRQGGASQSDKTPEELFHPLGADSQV

For `OC(CNCc1ccccc1)c1cc(OCc2ccccc2)cc(OCc2ccccc2)c1` (stereo unspecified), the inhibition [1] was -0.14%, the inhibition [2] was -1.19% and the inhibition [3] was -0.63%.

In the case of `NC1=NC2(CCCCC2)N(OCCCCCCCCNc2nc(N)nc(N)n2)C(N)=N1`, the inhibition [1] was 4.34%, the inhibition [2] was 5.05% and the inhibition [3] was 5.12%.

Molecule `CC(C)NCc1ccc(OCc2cccc(COc3ccc(CNC(C)C)cc3I)c2)c(I)c1` has an inhibition [1] of 112%, an inhibition [2] of 109% and an inhibition [3] of 113%.

`CNC(=O)c1cnc(Nc2ccc(OCC(O)CN(C)C)cc2)nc1Nc1cccc(Br)c1` (stereo unspecified) was tested, and the inhibition [1] was 11.4%, the inhibition [2] was 11.1% and the inhibition [3] was 9.84%.

Work on `CS(=O)(=O)c1ccc(-c2cncc(Nc3cccc([N+](=O)[O-])c3)c2)cc1` yielded an inhibition [1] of 7.42%, an inhibition [2] of 7% and an inhibition [3] of 6.3%.

Work on `CC(C)(C)OC(=O)n1cc(C2CCN(CCCC34CCCc5cccc(c53)NC4=O)CC2)c2ccncc21` (stereo unspecified) yielded an inhibition [1] of -0.89%, an inhibition [2] of -0.01% and an inhibition [3] of 9.45%.

For `c1ccc(CCNCc2ccc(-c3ccc(CNCc4ccc5c(c4)OCO5)cc3)nc2)cc1`, the inhibition [1] was 2.48%, the inhibition [2] was -1.05% and the inhibition [3] was 1.81%.

With `Cc1nnc2c(NC(=O)NC(C)C)cc3cc(-c4ccc(CN5CCCCC5)cc4)ccc3n12` the inhibition [1] was 56%, the inhibition [2] was 10.5% and the inhibition [3] was 11%.

`Cc1nc2nc(N)nc(N)c2c(C)c1Cc1ccc([N+](=O)[O-])cc1` gave an inhibition [1] of 5.73%, an inhibition [2] of 3.25% and an inhibition [3] of -0.24%.

`O=C1Nc2cccc3c2C1(CCCCN1CCC(c2c[nH]c4cc(C(F)(F)F)ccc24)CC1)CCC3` (stereo unspecified) gave an inhibition [1] of 3.89%, an inhibition [2] of 1.75% and an inhibition [3] of 0.54%.

`COc1cc(Nc2ccnc3ccc(C(F)(F)F)cc23)cc(OC)c1OC` showed an inhibition [1] of 18.2%, an inhibition [2] of 23.1% and an inhibition [3] of 12.6%.

`C=C[C@]1(C)C[C@@H](OC(=O)CNC[C@@H](O)CN2C[C@H](c3ccnc4ccc(OC)nc34)OC2=O)[C@@]2(C)[C@@H]3C(=O)CC[C@@]3(CC[C@@H]2C)[C@@H](C)[C@@H]1O` showed an inhibition [1] of 2.09%, an inhibition [2] of 1.68% and an inhibition [3] of 1.03%.

In the case of `Cc1cc(C)c(NC(=O)N2CCCN(CCCCCNC(=O)/C=C/c3ccc(Cl)c(Cl)c3)CC2)c(C)c1`, the inhibition [1] was 3.44%, the inhibition [2] was 2.95% and the inhibition [3] was 2.56%.

`CCCNc1nc(NCc2c(C)cccc2C)nc(NC(C)(C)C)n1` was tested, and the inhibition [1] was 6.93%, the inhibition [2] was 8.23% and the inhibition [3] was 1.74%.

For `CCOC(=O)NC1=NC(C)(C)N(OCc2cccc3c2ccc2ccccc23)C(NC(=O)OCC)=N1`, the inhibition [1] was 10.7%, the inhibition [2] was 11.1% and the inhibition [3] was 10.3%.

Molecule `OCc1ccc(-c2cncc(Nc3ccc(F)c(Cl)c3)c2)cc1` has an inhibition [1] of 3.7%, an inhibition [2] of 4.21% and an inhibition [3] of 1.04%.

`N=C(N)Nc1cccc(NC(=O)Nc2cccc(NC(=N)N)c2)c1` gave an inhibition [1] of 6.92%, an inhibition [2] of 4.83% and an inhibition [3] of 3.86%.

`Oc1cc(NC[C@H]2CCC[C@@H]2NCc2cc(Br)cc(Br)c2)nc2ccccc12` gave an inhibition [1] of 2.99%, an inhibition [2] of 4.07% and an inhibition [3] of 3.27%.

Molecule `N#Cc1c(N)nc(SCC(=O)Nc2cc(C(F)(F)F)ccc2Cl)c(C#N)c1-c1cccs1` has an inhibition [1] of 1.06%, an inhibition [2] of 0.77% and an inhibition [3] of 0.5%.

Work on `COc1ccc2nccc([C@@H](O)CN3CCC(NCc4nc5ccc(F)cc5[nH]4)CC3)c2c1` yielded an inhibition [1] of 2.34%, an inhibition [2] of 1.93% and an inhibition [3] of 2.2%.

`Cc1cc(F)ccc1Nc1nc(N(C)c2ccccc2)c2cc(OCCN(C)C)ccc2n1` showed an inhibition [1] of 7.87%, an inhibition [2] of 6.84% and an inhibition [3] of 2.04%.

With `O=C(C1CC1c1ccccc1)N(Cc1ccc(-c2ccc(CNCCc3ccccc3)cc2)cc1)C1CCNCC1` (stereo unspecified) the inhibition [1] was 10.3%, the inhibition [2] was 8.35% and the inhibition [3] was 9.97%.

For `CN(Cc1cccc(O)c1)C1CCCN(c2cc(NC(=O)c3ccc(F)cc3)ccn2)C1` (stereo unspecified), the inhibition [1] was 3.85%, the inhibition [2] was 6.05% and the inhibition [3] was 5.91%.

Work on `CCOC(=O)C(C(C)=O)C(c1ccccc1)C(C(C)=O)C(=O)OCC` (stereo unspecified) yielded an inhibition [1] of 3.08%, an inhibition [2] of 4.69% and an inhibition [3] of 0.94%.

Molecule `O=C(Nc1ccc([N+](=O)[O-])cc1)Nc1nc2ccc(Cl)cc2s1` has an inhibition [1] of 5.09%, an inhibition [2] of 4.52% and an inhibition [3] of 1.81%.

In the case of `O=C(N[C@@H](Cc1ccccc1)C(=O)NCc1cccc(C(F)(F)F)c1)c1ccc(O)c(-c2ccc(Cl)c(Cl)c2)c1`, the inhibition [1] was 3.7%, the inhibition [2] was 0.97% and the inhibition [3] was -2.02%.

`Nc1nc(N)c2c(ccc3c2cnn3S(=O)(=O)N2CCCC2)n1` showed an inhibition [1] of -1.43%, an inhibition [2] of 0.03% and an inhibition [3] of -2.01%.

For `COc1cc(C)nc2ccc(NC(=O)c3cc([N+](=O)[O-])cc([N+](=O)[O-])c3)cc12`, the inhibition [1] was 2.43%, the inhibition [2] was 0.24% and the inhibition [3] was 3.33%.

`CC(=O)Nc1ccc(C(=O)Nc2cccc(-c3ccc(-c4nc5cccc(C)c5[nH]4)cc3)c2)cn1` showed an inhibition [1] of 4.86%, an inhibition [2] of 4.51% and an inhibition [3] of 4.91%.

With `Cc1cccc2nc(-c3ccc(-c4cccc(NC(=O)Nc5ccsc5)c4)s3)[nH]c12` the inhibition [1] was 0.98%, the inhibition [2] was 2.82% and the inhibition [3] was 1.03%.

In the case of `COc1ccc(NC(=O)Nc2ccc(-c3ccncc3)c(Cl)c2)cc1N1CCN(C)CC1`, the inhibition [1] was -1.37%, the inhibition [2] was -0.91% and the inhibition [3] was -2.2%.

With `CC(C)C[C@H](NC(=O)c1cc2ccccc2s1)C(=O)N[C@H]1CCN(Cc2ccc(OC3CCN(C)C3)c(Cl)c2)C1` (stereo partly specified) the inhibition [1] was 1.48%, the inhibition [2] was 2.37% and the inhibition [3] was -0.19%.
